# Experimental data from PubChem BioAssay (NCI).
# This is part of a sample that, as a whole, favours compounds with a hit. Of some 83,000 tested, about 20% had one in any assay.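 Cell lines were cultured in 96-well plates, exposed to a single compound concentration, and assessed for percent growth 48 hours later.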 Calls of active or inactive are those of the source.
# Tested on: PC-3 prostate
# Assay: NCI-60 one-dose screen, 48 h (100 = growth as untreated, 0 = no growth, -100 = all killed)
# Conditions: 10 µM unless noted
# Procedure: Growth inhibition of the PC-3 human tumor cell line is measured as a screen for anti-cancer activity. Cells are grown in 96 well plates and exposed to the test compound for 48 hours. Compounds are tested at a single concentration, which is 10^-5 M for most compounds. The reported endpoint is percent growth (GI% or GIPRCNT), where numbers from 0 - 100% represent growth inhibition, and numbers from -100% - 0 represent cell death. For example, a value of 40 represents 60% growth inhibition. A value of 0 means no net growth occurred over the course of the experiment. A value of -40 indicates 40% of cells at the beginning of the experiment died by the end of the experiment. A value of -100 means all cells are dead at the end of the experiment.
# NCI-60 Human Tumor Cell Lines Screen was performed using the standard one-dose NCI protocol, which is described in more detail at https://dtp.cancer.gov/discovery_development/nci-60/default.htm.
# Compounds with GIPRCNT values below 10 were considered active. Activity score was based on GIPRCNT using the following formula: […]
# Score is 0 for GIPRCNT values of 100 or above, 50 for GIPRCNT values of 0, and 100 for GIPRCNT values of -100.
row,Structure (SMILES),growth
1,CC(=S)NC(=O)C(=O)/C=C1/NC(=O)C(=O)S1,99.6% (inactive)
2,CCOc1cccc(/C=N\Nc2nc(=O)cc(C(=O)OC)s2)c1O,72.8% (inactive)
3,O=[N+]([O-])c1cc2c(ccc3occc32)o1,66.7% (inactive)
4,O=C1OC(c2ccccc2)(c2ccccc2)c2ccsc21,101% (inactive)
5,COc1cc(/C=C2\Oc3cc(OCCCN4CCCC4)ccc3C2=O)cc(OC)c1,39.3% (inactive)
6,O=C(CCc1nnc2sc(COc3ccccc3)nn12)c1nc2ncccc2[nH]1,96.5% (inactive)
7,NCCNc1nc2ccc(F)cc2c2c(=O)c3cc(F)ccc3sc12,45% (inactive)
8,CCN(CC)CCCNc1ccnc2cc3ccccc3cc12,60.7% (inactive)
9,Cc1c(-c2noc(-c3ccc([N+](=O)[O-])cc3)n2)no[n+]1[O-],92.5% (inactive)
10,CN1C(=O)N(C)C2(c3ccccc3)n3c(s/c(=C\c4ccccc4)c3=O)=NNC12c1ccccc1 (stereo not given),74.2% (inactive)
11,Cc1ccc2cccc(Oc3ccc(Nc4ncnc5onc(-c6ccccc6)c45)cc3)c2n1,58.5% (inactive)
12,O=S1(=O)CCN(Cc2ccccc2)CC1,101% (inactive)
13,CCN1C(=O)N(c2ccccc2)C2Nn3c(s/c(=C4\C(=O)N(C(C)C)c5ccccc54)c3=O)=NC21 (stereo not given),106% (inactive)
14,CCCCCCn1c(=N)n(CC(O)COc2cccc(C)c2)c2ccccc21 (stereo not given),-11% (active)
15,CNCCNc1nc2ccccc2c2c(=O)c3cccc(OC)c3sc12,26.1% (inactive)
16,CCOc1ccc(Nc2ccnc3cc(Cl)ccc23)cc1,4.74% (active)
17,CCCSC1=NC2C(N(CC)C(=O)N2CC)N1/N=C/C=C/c1ccccc1[N+](=O)[O-] (stereo not given),24.9% (inactive)
18,O=c1c(-c2nc3ccccc3[nH]2)cc2ccccc2n1Cc1cn(Cc2ccc(N3CCOCC3)cc2)nn1,65.9% (inactive)
19,O=c1oc2ccc(I)cc2c(=O)n1-c1ccc(Cl)cc1F,-0.803% (active)
20,COc1cc(/C=C2\CN(S(=O)(=O)c3ccccc3)C/C(=C\c3cc(CN4CCCC4)c(O)c(OC)c3)C2=O)cc(CN2CCCC2)c1O,8.85% (active)

row,Structure (SMILES),growth
1,CCOc1ccc(-c2nonc2NC(=O)c2cccc(C)c2)cc1OCC,27.4% (inactive)
2,COC(=O)/C(CCC=C(C)C)=C1\[C@@H](OC(C)=O)C[C@@]2(C)[C@H]1C[C@@H](O)[C@H]1[C@@]3(C)CC[C@H](NCCCNCCCCNCCCN)[C@@H](C)[C@@H]3CC[C@@]12C,77.3% (inactive)
3,CCN1C(=O)N(c2ccccc2)C2NN=c3s/c(=C4\C(=O)N(C(C)C)c5ccccc54)c(=O)n3C21 (stereo not given),25.7% (inactive)
4,O=C(NC1C(O)OC(CO)C(O)C1O)NS(=O)(=O)c1ccc(Cl)cc1 (stereo not given),94.5% (inactive)
5,COc1ccc(C2=Nn3c(NN)nnc3SC2)cc1,87.6% (inactive)
6,Cn1c2c(c(=O)[nH]c1=O)NC1=C(C(=O)c3ccccc31)C1(C=C(O)c3ccccc31)N2 (stereo not given),94.1% (inactive)
7,O=C(CN1C=NC2C(N3CCOCC3)=NC=NC21)c1cccc2ccccc12 (stereo not given),85.2% (inactive)
8,CSc1nc2c(c(=O)[nH]1)N=C1c3ccccc3C(=O)C1C(c1ccccc1)N2 (stereo not given),54.5% (inactive)
9,CN1CCN(Cc2ccc(NC(=O)c3[nH]ncc3Nc3cc(OC4CCCC4)ncn3)cc2)CC1,8.34% (active)
10,O=c1oc2ccc(F)cc2c(=O)n1-c1ccc(F)cc1F,16.1% (inactive)
11,CCCC(c1nnnn1C1CCCCC1)N1CCN(C(=O)c2ccco2)CC1 (stereo not given),54.2% (inactive)
12,COc1ccc(-c2cn3c(C(=O)Nc4ccccc4Cl)c(-c4ccccc4)c4c3n2CCCC4)cc1,72.8% (inactive)
13,COc1ccc(-c2nc(N3CCN(C(=O)C4CCCCC4)CC3)c3c4c(sc3n2)CCCC4)cc1,-28.7% (active)
14,COc1ccc(-c2nc(-c3ccccn3)c(-c3ccccn3)n2CC(C)C)cc1OC1CCCC1,12.6% (inactive)
15,CC1=NCC2NC(=O)NC(C)=C12 (stereo not given),93.9% (inactive)
16,C[n+]1c2ccccc2nc2ccc(NCCO)cc21,50.7% (inactive)
17,Cc1ccc(OCCCCCCNCCO)c(C)c1,16% (inactive)
18,CCOC(=O)C(CC(=O)O)=C(C(=O)OCC)C(=O)OCC,112% (inactive)
19,CCOC(=O)c1c(Cl)c2c(n1Cc1ccccc1)-c1oncc1CCC2,65.6% (inactive)
20,CC1=C(C(=O)OCC2CCN(C(=O)OC(C)(C)C)CC2)[C@@H](c2cccc(C#N)c2)C2=C(CC(C)(C)CC2=O)N1,48% (inactive)
